Laboratory results: PubChem BioAssay AID1159580 (chemical genetic matrix, 2015)
Where “and” joins values, the source holds several entries; their conditions need not be identical. Equal values may be shown once. Out of some 5,500 compounds screened, about 2,000 (36%) were called active. Another 18% or so got no clear call; they are omitted. Rule as the data show it: active = normalized growth mostly below about 0.91 (no sharp cut-off); inconclusive = no clear call, values can overlap the other calls; inactive = mostly above about 0.92. Some of the results follow.

Test: chemical genetic growth profiling, strain panel (AID 1159580);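 also: tested at 20 µM; growth read once vehicle control cultures reached saturation at 30 °C; 1 = growth at the plate median or of vehicle wells; lower values mean less growth of the strain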
Settings: S. cerevisiae deletion strains, growth OD

Measured: normalized growth

C=CC(C1=CC(=O)C(OC)=CC1=O)c1ccccc1 (configuration not stated)
active: locus YAL013W, strain DEP1, stronger effect = lower value 0.908 | locus YAL026C, strain drs2, stronger effect = lower value 0.853 | locus YAL030W, strain snc1, stronger effect = lower value 0.92 | locus YBL061C, strain skt5, stronger effect = lower value 0.847 | locus YBR009C, strain hhf1, stronger effect = lower value 0.728 | locus YBR023C, strain chs3, stronger effect = lower value 0.85 | locus YBR279W, strain paf1, stronger effect = lower value 0.858 | locus YCL011C, strain gbp2, stronger effect = lower value 0.843 | locus YCL016C, strain dcc1, stronger effect = lower value 0.845 | locus YCL061C, strain MRC1, stronger effect = lower value 0.911 | locus YDL035C, strain GPR1, stronger effect = lower value 0.825 | locus YDL192W, strain arf1, stronger effect = lower value 0.843 | locus YDR101C, strain arx1, stronger effect = lower value 0.854 | locus YDR137W, strain rgp1, stronger effect = lower value 0.616 | locus YDR159W, strain sac3, stronger effect = lower value 0.85 | locus YDR162C, strain NBP2, stronger effect = lower value 0.607 | locus YDR195W, strain ref2 1.32 [resistant] | locus YDR297W, strain sur2, stronger effect = lower value 0.913 | locus YDR318W, strain mcm21, stronger effect = lower value 0.83 | locus YDR388W, stronger effect = lower value 0.907 | locus YDR392W, strain spt3, stronger effect = lower value 0.233 | locus YDR502C, strain sam2, stronger effect = lower value 0.902 | locus YEL003W, strain gim4, stronger effect = lower value 0.823 | locus YER015W, strain faa2, stronger effect = lower value 0.815 | locus YER155C, strain BEM2 (second series), stronger effect = lower value 0.43 | locus YER167W, strain BCK2, stronger effect = lower value 0.747 | locus YGL086W, strain mad1, stronger effect = lower value 0.853 | locus YGL173C, strain kem1, stronger effect = lower value 0.855 | locus YGL240W, strain doc1, stronger effect = lower value 0.708 | locus YGR078C, strain PAC10, stronger effect = lower value 0.734 | locus YGR135W, strain pre9, stronger effect = lower value 0.864 | locus YGR229C, strain SMI1, stronger effect = lower value 0.692 | locus YHR027C, strain rpn1, stronger effect = lower value 0.92 | locus YHR030C, strain SLT2, stronger effect = lower value 0.895 and 0.797 | locus YHR079C, strain IRE1 (second series), stronger effect = lower value 0.908 | locus YHR079C, strain IRE1, stronger effect = lower value 0.824 | locus YHR129C, strain ARP1, stronger effect = lower value 0.88 | locus YHR142W, strain chs7, stronger effect = lower value 0.729 | locus YHR200W, strain rpn10, stronger effect = lower value 0.92 | locus YIL066C, strain RNR3, stronger effect = lower value 0.824 | locus YJL095W, strain BCK1 (second series), stronger effect = lower value 0.873 | locus YJL164C, strain tpk1, stronger effect = lower value 0.77 | locus YJL166W, strain qcr8, stronger effect = lower value 0.686 | locus YJL187C, strain SWE1, stronger effect = lower value 0.855 | locus YJR043C, strain POL32, stronger effect = lower value 0.768
inactive: locus YAL021C, strain ccr4, stronger effect = lower value 1.04 | locus YBR021W, strain FUR4, stronger effect = lower value 0.922 | locus YBR171W, strain sec66, stronger effect = lower value 0.992 | locus YBR229C, strain ROT2, stronger effect = lower value 0.969 | locus YBR231C, strain swc5, stronger effect = lower value 0.947 | locus YCL029C, strain bik1, stronger effect = lower value 0.948 | locus YCL069W, strain vba3, stronger effect = lower value 0.954 | locus YCR088W, strain abp1, stronger effect = lower value 0.969 | locus YDL005C, strain med2, stronger effect = lower value 1 | locus YDL040C, strain nat1, stronger effect = lower value 1 | locus YDL074C, strain BRE1, stronger effect = lower value 0.781 | locus YDL101C, strain DUN1, stronger effect = lower value 0.94 | locus YDL134C, strain PPH21, stronger effect = lower value 0.944 | locus YDL185W, strain tfp1, stronger effect = lower value 0.948 | locus YDR001C, strain nth1, stronger effect = lower value 0.983 | locus YDR069C, strain doa4, stronger effect = lower value 0.982 | locus YDR150W, strain NUM1, stronger effect = lower value 0.972 | locus YDR334W, strain swr1, stronger effect = lower value 0.999 | locus YDR335W, strain msn5, stronger effect = lower value 0.968 | locus YEL037C, strain rad23, stronger effect = lower value 0.993 | locus YEL061C, strain CIN8 (second series), stronger effect = lower value 0.966 | locus YEL061C, strain CIN8, stronger effect = lower value 0.932 | locus YER016W, strain bim1, stronger effect = lower value 0.985 | locus YER110C, stronger effect = lower value 0.936 | locus YER111C, strain swi4, stronger effect = lower value 0.977 | locus YER155C, strain BEM2, stronger effect = lower value 0.956 | locus YFR010W, strain ubp6, stronger effect = lower value 0.979 | locus YGL078C, strain dbp3, stronger effect = lower value 0.998 | locus YGL167C, strain pmr1, stronger effect = lower value 0.973 | locus YGL227W, strain vid30, stronger effect = lower value 0.963 | locus YGL248W, strain PDE1, stronger effect = lower value 0.947 | locus YGL253W, strain hxk2, stronger effect = lower value 0.92 | locus YGR252W, strain gcn5, stronger effect = lower value 0.854 | locus YHR013C, strain ard1, stronger effect = lower value 0.876 | locus YHR094C, strain hxt1, stronger effect = lower value 0.956 | locus YIL073C, strain SPO22, stronger effect = lower value 0.723 | locus YIL125W, strain kgd1, stronger effect = lower value 0.963 | locus YIR030C, strain dcg1, stronger effect = lower value 0.929 | locus YJL092W, strain hpr5, stronger effect = lower value 0.95 | locus YJL115W, strain asf1, stronger effect = lower value 1 | locus YJL129C, strain trk1, stronger effect = lower value 0.947 | locus YJL134W, strain LCB3, stronger effect = lower value 0.96 | locus YJL154C, strain vps35, stronger effect = lower value 0.999 | locus YJL168C, strain set2, stronger effect = lower value 0.953 | locus YJL187C, strain SWE1 (second series), stronger effect = lower value 0.944 | locus YJR066W, strain TOR1, stronger effect = lower value 0.858
0.852 (inactive) and 0.869 (active): locus YJL095W, strain BCK1, stronger effect = lower value
